Out of some 48,000 compounds screened, about 13,000 (27%) showed an effect of 50% or more. Some of the results follow.
tested on: Wolbachia pipientis; experiment: Anti-Wolbachia Cell-Based Screen; format: functional; set-up: scale not given: in the data most compounds retested in dose-response had high values; conditions: 5 µM

SMILES	Percent Effect [%]
Cc1nc(CN2CCN(Cc3cc4n(n3)CCNC4)CC2)cs1	-7.4
O=C(O)C(F)(F)F.O=C1COC2(COCCN(c3ccccn3)C2)CN1c1cccc(F)c1 (stereo not given)	-5.368
O=C(c1ccoc1)N1CCc2c(COCC3CC3)cncc2C1	-80.75
CCc1noc(C)c1-c1nc(Cc2cccs2)nn1C1CCN(C)CC1	-27.77
O=C(CN1CCCC1=O)NCc1cccnc1Oc1ccc(F)c(F)c1	-46.82
CC(C)Oc1ccc(CSc2nnc(CN3CCCC3=O)o2)cc1	-8.061
CS(=O)(=O)NC[C@]12COC[C@H]1CN(C(=O)c1ccoc1)C2	-2.074
Cc1ccc(C2CCCCCN2CCCS(C)(=O)=O)o1 (stereo not given)	-22.51
Cn1nc(Br)nc1Sc1ccccc1NC(=O)C1CC1	107.9
CCc1n[nH]c(C2CN(CCc3cccs3)CCO2)n1 (stereo not given)	2.973
CN(C)c1cccc(C(=O)N2CCn3c(nnc3-c3ccccc3)C2)c1	0.7654
Fc1ccc(CN2CCCn3nnc(COCC4CC4)c3C2)cc1.O=C(O)C(F)(F)F	-22.46
Cc1noc2nc(C3CC3)c(Cl)c(C(=O)O)c12	111.5
O=C(CC1CC1)N1CCC2(CC1)CN(Cc1cccnc1)C(=O)CO2.O=C(O)C(F)(F)F	85.91
CCOCC(O)CN1CCN(C(=O)c2ccncc2)CC1 (stereo not given)	2.226
Cl.O=C(Nc1nc2c(s1)CNCC2)C1CC1	114.1
NC(=O)CCCNC(=O)COc1ccccc1C(F)(F)F	8.512
CS(=O)(=O)N1C[C@@H]2CC[C@H](C1)N(Cc1ccsc1)C2	-3.691
c1cc(CN2CCCC2c2noc(C3CC3)n2)on1 (stereo not given)	95.79
COc1ccc(C2CCCN2C(=O)c2cc3c([nH]c2=O)CCC3)cc1 (stereo not given)	-1.742
CN1CCC2(CC1)Cc1ccccc1CN(C(=O)CN)C2	99.69
CC(C)Nc1nc2c(c(NC3CC3)n1)CCN(C(=O)C1CCOC1)CC2 (stereo not given)	25.31
CN(Cc1ccncc1)C(=O)c1ccc2c(c1O)OC(C)(C)C2	-3.741
O=C(O)C(F)(F)F.O=C(O)C(F)(F)F.O=C(O)C(F)(F)F.c1cncc(OCc2n[nH]c3c2CN(Cc2cccs2)C3)c1	-32.3
CNS(=O)(=O)CC(=O)N(C1CCCC1)C1CC1	-5.548
CC(C)(C)n1ncc2c1CCCC2NCc1cccc2c1OCO2 (stereo not given)	3.56
CS(=O)(=O)NC(=O)c1nnn(-c2cccc(F)c2)c1C1CC1	110.8
CC(C)N(CCS(C)(=O)=O)Cc1csc(Cc2ccc(Cl)cc2)n1	-7.743

SMILES	Percent Effect [%]
Cn1cnnc1C1CCN(C(=O)c2cc(-c3ccccc3)on2)CC1	84.11
CSc1ccc(CNc2n[nH]c(C)n2)cc1	110
CN(CC1(CO)CCC1)c1nc2c(c(=O)[nH]1)Cc1ccccc1OC2	9.578
COCCN1CCC(CNC(=O)C2(NC(C)=O)CCCCC2)CC1	17.17
O=C(O)C(F)(F)F.O=S(=O)(C1CC1)N1CCO[C@@H]2CN(Cc3cccs3)C[C@@H]2C1	3.839
CC(O)CN1CCC(CN(C)Cc2ccc(C#N)cc2)CC1 (stereo not given)	-6.641
CN(Cc1ccsc1)c1nc(-c2ccccn2)nc2c1CCNCC2	9.446
COc1cccc(OC)c1C(=O)N1CC(=O)N(C2CCC2)CC(O)C1 (stereo not given)	125.2
O=C(c1ccco1)N1CCc2onc(CN3CCCC3)c2C1	-15.89
COCCN1CC2(CCCN(C(=O)CCCc3cccs3)C2)CCC1=O (stereo not given)	-3.205
COc1cc(-c2cnnc(NCC3CC3)n2)cc(OC)c1OC	22.6
CNc1nc(C(=O)N2CCn3nc(C(=O)OC)cc3C2)cs1	99.12
CCNc1nnc(SCC(=O)N2CCN(Cc3ccc(Cl)s3)CC2)s1	-3.982
COc1cc(C(F)(F)F)sc1C(=O)O	103.8
O=C(N1CCCC1)N1CCN(Cc2cccnc2)c2ncccc2C1.O=C(O)C(F)(F)F.O=C(O)C(F)(F)F	101.8
COc1ccc(OCC(=O)NS(=O)(=O)c2cc(F)ccc2F)cc1	18.57
CSc1ncc(CNC(C)c2cnn(-c3ccc(F)cc3F)c2C)cn1 (stereo not given)	-22.9
CCc1cnc(NCC(c2ccncc2)N2CCOCC2)nc1 (stereo not given)	-11.49
CC(C)c1nc2n(n1)CC(NCc1ncc(-c3ccccc3)o1)CC2 (stereo not given)	-0.3467
COc1cccc(NC(=O)N2CCC(O)(C(F)(F)F)C2)c1 (stereo not given)	-18.52
CCOc1ccc(CCCC(=O)N2CCC(C(=O)NC)C2)cc1C (stereo not given)	83.39
O=C(Cc1cccs1)NCC1Cn2nnc(-c3ccoc3)c2CO1 (stereo not given)	6.925
COCCc1noc(CNC2CCc3nc(C(C)C)nn3C2)n1 (stereo not given)	-13.08
NC(=O)CC1CCN(C(=O)c2cnc(-c3ccccc3F)s2)CC1	1.886
CS(=O)(=O)NCCNC(=O)C1(c2cccc(Cl)c2)CC1	8.855
CCN(C)CC1CCN(C(=O)Nc2ccc(-c3cc[nH]n3)cc2)C1 (stereo not given)	2.001
O=C1CCCN1CC1CN(C(=O)N2CCOCC2)Cc2nccn2C1 (stereo not given)	4.749

— ChEMBL document CHEMBL3988442, “University of Dundee, Small-Polar-MMV Screening Library” (2021)
